Screening data: PubChem BioAssay, Broad Institute
CaV13 FRET inh: Primary screen for inhibitors of IQ motif and Ca2+-dependent inactivation inhibitor domain binding in CACNA1D, Förster resonance energy transfer in living cells, …. HEK cells, CFP/YFP FRET ICDI-IQ, plate reader, 10 min; percent FRET-ratio fall versus neutral wells. inhibition, % at 12.3 µM. 340,000 tested, 0.098% active;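 active = mean replicate inhibition of at least 30% and at least 1% of replicates passing that level; inconclusive = only one of the two criteria is met; inactive = neither criterion is met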;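 note: 0% = median of the neutral control wells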
ERAP1 HTS inh: human ERAP1 aminopeptidase inhibitors, primary screen, biochemical, single point, plate reader; Endoplasmic reticulum aminopeptidase 1 (Homo sapiens), Q9NZ08; recombinant ERAP1, Leu-AMC fluorescence, 60 min; inhibition, % at 10.7 µM; 340,000 tested, 0.15% active; AID 652197, 2013;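 active = mean replicate inhibition of at least 30%, or all replicates individually reaching that 30% level; inactive = mean below 30% and not every replicate reaching it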;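 note: 0% = neutral control wells and 100% = L-leucinethiol positive control wells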
Target sequence (Q9NZ08 whole entry, looked up): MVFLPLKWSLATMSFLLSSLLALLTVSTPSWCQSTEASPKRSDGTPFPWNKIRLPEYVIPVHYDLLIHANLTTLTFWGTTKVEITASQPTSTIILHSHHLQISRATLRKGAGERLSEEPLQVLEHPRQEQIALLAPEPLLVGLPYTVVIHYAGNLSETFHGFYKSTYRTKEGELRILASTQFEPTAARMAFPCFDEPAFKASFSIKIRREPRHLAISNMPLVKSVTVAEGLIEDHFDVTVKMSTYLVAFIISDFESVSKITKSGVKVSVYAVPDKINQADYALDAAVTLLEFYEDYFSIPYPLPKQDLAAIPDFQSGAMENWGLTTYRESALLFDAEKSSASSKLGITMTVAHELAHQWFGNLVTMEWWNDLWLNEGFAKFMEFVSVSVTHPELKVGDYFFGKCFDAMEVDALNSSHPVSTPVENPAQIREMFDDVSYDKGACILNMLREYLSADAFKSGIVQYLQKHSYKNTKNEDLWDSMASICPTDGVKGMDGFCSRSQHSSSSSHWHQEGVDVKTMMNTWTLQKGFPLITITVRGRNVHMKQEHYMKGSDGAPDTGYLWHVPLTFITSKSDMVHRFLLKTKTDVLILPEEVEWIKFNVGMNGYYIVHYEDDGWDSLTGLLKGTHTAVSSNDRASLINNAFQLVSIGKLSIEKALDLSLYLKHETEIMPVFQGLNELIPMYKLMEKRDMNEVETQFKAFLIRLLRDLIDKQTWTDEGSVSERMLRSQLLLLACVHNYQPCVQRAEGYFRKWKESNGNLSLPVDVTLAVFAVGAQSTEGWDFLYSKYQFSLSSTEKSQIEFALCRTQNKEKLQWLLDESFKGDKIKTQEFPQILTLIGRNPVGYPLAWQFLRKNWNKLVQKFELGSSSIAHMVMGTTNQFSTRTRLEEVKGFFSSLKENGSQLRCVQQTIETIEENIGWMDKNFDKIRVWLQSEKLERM
INS-1E GSIS act: GLuc luminescence reporter in INS-1E cells, primary screen for activators of glucose-dependent secretion of insulin; 370,000 tested, 0.61% active; AID 743287, 2014; INS-1E GLuc reporter insulin secretion, 2-3 h; activation, % at 16.6 µM;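 active = lowest replicate activation of at least 40%, so every replicate reaches that level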;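 note: 0% = median of neutral control wells and 100% = median of IBMX positive control wells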
DENV2 CPE: inhibitors of DENV2 cytopathic effect, primary screen, cell-based, plate reader, single concentration | DENV2-infected cells, cytopathic effect rescue | CPE inhibition, % at 9.99 µM | 350,000 tested, 1.7% active | AID 651640, 2012; in the data active = CPE inhibition above about 20%, passing the limit was not always enough; inconclusive = no clear call, values can overlap the other calls; tested in BHK-21 cells;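 note: 0% = median of neutral control wells and 100% = median of positive control wells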
rRNA inh HTS: reduced GFP signal of wild-type E. coli, primary screen, bacterial rRNA inhibitor project, GFP/RFP fluorescence, OD600, single point | E. coli WT GFP vs humanized-ribosome RFP mutants, 24 h; stronger effect = lower value; DMSO median 0, no signal -100 | GFP signal change (wild-type ribosome), % (test concentration not listed) | 350,000 tested, 1.6% active;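 active = significant combined selectivity score with lowered wild-type GFP, culture density cut under 30%, mutant RFP and density less affected; inactive = any of these conditions unmet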
PGC1a acetyl inh: inhibitors of PGC1a acetylation signal, primary screen, cell-based, U2OS, AlphaScreen, inhibitor mode; 350,000 tested, 0.17% active; AID 651687, 2012; AlphaScreen anti-acetyl-lysine; with virally co-expressed GCN5 acetyltransferase; inhibition, % at 15.6 µM;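 active = every replicate shows inhibition of at least 40%; inconclusive = mean inhibition at least 40% but some replicate below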;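 note: 0% = neutral control wells and 100% = positive control wells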
An asterisk follows results filed as active; ? = inconclusive; nt = no result given. Sampled rows, rich in hits. Any-hit rate of the full collection: about 3.2%.

SMILES	CaV13 FRET inh	ERAP1 HTS inh	INS-1E GSIS act	DENV2 CPE	rRNA inh HTS	PGC1a acetyl inh
Cn1c(=O)n(Cc2ccccc2)c2ccccc21	-8	0	15	7	0	-13
Cc1noc(C)c1COc1ccc(C(=O)Nc2ccccc2)cc1	0	1	-4	nt	10	0
O=C1[C@@H](Oc2ccccc2)[C@@H](c2ccncc2)N1c1ccncc1	-3	-2	35	28*	7	1
C=CCOc1ccccc1CN1CCC(Cc2ccccc2)CC1	-3	-2	-5	24*	-10	1
O=C(N[C@@H]1C=C[C@H](CC(=O)N2CCc3ccccc3C2)O[C@@H]1CO)C1CCC1	nt	-1	5	98*	2	3
O=C(c1ccccc1F)N1CCCC(N2CCN(Cc3ccc4c(c3)OCO4)CC2)C1 (stereo unspecified)	-9	-4	47*	?	8	11
CC[C@]12c3[nH]c4ccccc4c3CCN1C(=O)C(CC(=O)NCCc1ccccn1)C[C@@H]2C(=O)N1CCN(C(=O)c2ccco2)CC1 (stereo partly specified)	-3	-1	nt	-1	0	nt
CCCN1C[C@@H](C)[C@H](OC)CN(C)C(=O)c2cc(NS(=O)(=O)CC)ccc2OC[C@@H]1C	nt	1	6	-5	-1	2
N#Cc1ccc(C(=O)N2CCC3CC2c2cc(N4CCCCC4)ccc23)cc1 (stereo unspecified)	-4	1	-7	7	-33*	0
O=C(O)c1ccc(OS(=O)(=O)c2cccc(C(F)(F)F)c2)cc1	-5	-2	73*	3	1	2
N#C[C@H]1[C@@H](c2ccc(C#Cc3ccccc3F)cc2)[C@H](CO)N1C(=O)C1CC1	nt	-2	-3	3	-58	-12
C[C@@H]1CN([C@@H](C)CO)C(=O)c2cc(-c3cccc(C(=O)N(C)C)c3)cnc2O[C@H]1CN(C)C	nt	-4	27	-6	6	6
O=C(Nc1ccc2ccccc2c1)C(C1CC1)n1c(=O)c(-c2cc3ccccc3[nH]2)nc2ccccc21 (stereo unspecified)	-17	nt	4	47*	14	nt
COc1ccc(S(=O)(=O)N(C)C[C@H]2Oc3ccc(N(C)C)cc3CC(=O)N([C@H](C)CO)C[C@@H]2C)cc1	nt	-1	3	1	-1	1
O=C(O)CC(CC(=O)Nc1ccc(N2CCOCC2)cc1)c1ccccc1 (stereo unspecified)	-4	-1	nt	-2	4	8
CCOc1cc(C2C3=C(CCCC3=O)OC3=C2C(=O)CCC3)cc([N+](=O)[O-])c1O	-5	3	58*	-4	8	3
COc1cccc(NC(=O)N(C)C[C@@H]2OCc3cnnn3CCCC(=O)N([C@@H](C)CO)C[C@@H]2C)c1	nt	4	-9	79*	2	5
O=[N+]([O-])c1ccc(/C=N/N2CCCCC2)cc1	-4	2	0	33*	8	16
N#C[C@@H]1[C@@H](c2ccccc2C2=CCCCC2)[C@@H](CO)N1S(=O)(=O)c1cccc(F)c1	nt	0	-26	-5	-6	-21
C=CCc1cccc(/C=N/NC(=O)CCC(=O)Nc2ccc(C)cc2)c1O	-6	nt	225*	nt	nt	2
Cc1cc(NC(=O)c2ccccc2F)n(-c2nc3ccccc3[nH]2)n1	-6	nt	64*	nt	nt	-31
CCN(CC(=O)Nc1ccc(OC)cc1)C(=O)CSCc1c(C)noc1C	-2	3	1	74*	15	4
Cc1ccc(C(=O)Nc2ccccc2C(=O)O)cc1S(=O)(=O)NCc1ccccc1	-3	-12	-9	8	-8	nt
CCCC(=O)Nc1ccc2c(c1)C(=O)N(C)C[C@H](OC)[C@@H](C)CN(C(=O)CC)[C@H](C)CO2	nt	nt	-1	nt	0	-13
C=CCNC(=O)c1ccccc1NC(=O)c1ccc(Cl)c(S(=O)(=O)Nc2ccccc2)c1	-6	-2	-24	-3	-36*	nt
SMILES	CaV13 FRET inh	ERAP1 HTS inh	INS-1E GSIS act	DENV2 CPE	rRNA inh HTS	PGC1a acetyl inh
C[C@@H]1CN([C@H](C)CO)S(=O)(=O)c2ccc(C#CC3(O)CCCC3)cc2O[C@H]1CN(C)C(=O)Cc1cccnc1	nt	0	-6	-5	-1	2
O=C1O[C@H](c2ccccc2)[C@H](c2ccccc2)N2[C@H]1[C@@H](C(=O)N1CCCCCCC1)[C@]1(C(=O)Nc3ccccc31)[C@H]2c1ccccc1OCCO	nt	5	nt	42*	nt	-8
C[C@@H]1CCCCO[C@H](CN(C)S(=O)(=O)c2ccccc2)[C@@H](C)CN([C@H](C)CO)C(=O)c2cc(NC(=O)Nc3ccc4c(c3)OCO4)ccc2O1	nt	0	-8	91*	3	2
CC(C)CC#Cc1ccc([C@@H]2[C@H](CO)N3CCCCN(S(=O)(=O)c4ccc(F)cc4)C[C@@H]23)cc1	nt	-1	-22	-25	-19*	-17
COc1ccc(S(=O)(=O)N(CC(=O)NC2CCCC2)c2ccccc2OC)cc1	-3	6	-9	?	-29*	nt
CCCC#Cc1ccc([C@@H]2[C@H](CO)N3CCCCN(CC4CCOCC4)C[C@@H]23)cc1	nt	0	-4	46*	6	-13
CC(=O)N(C)C[C@@H]1Oc2ncc(-c3ccc(C)cc3)cc2C(=O)N([C@@H](C)CO)C[C@H]1C	nt	2	6	?	-3	1
Cc1noc(C)c1S(=O)(=O)Nc1ccc2c(c1)C(=O)N([C@@H](C)CO)C[C@@H](C)[C@@H](CN(C)Cc1ccc(C(F)(F)F)cc1)OCCCC[C@@H](C)O2	nt	0	-14	-3	-5	15
CO[C@@H]1CN(C)C(=O)c2cc(NC(=O)C3CC3)ccc2OC[C@@H](C)N(C(=O)Nc2ccc(C(F)(F)F)cc2)C[C@H]1C	nt	-1	-32	-6	-25	-7
CSc1nsc(N/N=C/c2ccccc2)c1C#N	-6	-1	-9	-2	-22*	-1
CCc1ccc2nc(NC(=O)CSCc3c(C)noc3C)sc2c1	nt	nt	-14	nt	nt	-3
CCCNC(=O)Nc1ccc2c(c1)C(=O)N(C)C[C@@H](OC)[C@@H](C)CN(Cc1ccccc1)[C@H](C)CO2	nt	nt	-23	nt	-4	-22
C[C@H](CO)N1C[C@H](C)[C@H](CN(C)Cc2ccncc2)Oc2cc(C3=CCCC3)ccc2S1(=O)=O	nt	0	-9	36*	-6	-17
CC(C)(c1ccccc1)c1ccc(OCC(O)CNC2CCN(Cc3ccccc3)CC2)cc1 (stereo unspecified)	-19	6	666*	-8	-56	-3
CCC(=O)Nc1ccc2c(c1)C(=O)N(C)C[C@H](OC)[C@H](C)CN(Cc1ccccn1)[C@@H](C)CO2	nt	3	-3	3	0	-2
C[C@H](CO)N1C[C@H](C)[C@H](CN(C)C(=O)CCCN(C)C)OCCCC[C@H](C)Oc2ccc(NC(=O)Cc3ccccc3)cc2C1=O	nt	1	11	98*	2	11
C/C=C/c1ccc2c(c1)O[C@H](CN(C)C(=O)c1ccc(F)cc1)[C@@H](C)CN([C@@H](C)CO)S2(=O)=O	nt	0	-3	7	0	-15
COC(=O)Cc1c(C)c2ccc(O)c(CNCc3ccc(OC)c(OC)c3)c2oc1=O	0	97*	5	0	-8	-4
